Bioassay records deposited in PubChem by National Center for Advancing Translational Sciences (NCATS).
GLA inh pH 4.5: inhibitors of human alpha-galactosidase A at pH 4.5 | purified enzyme, 4-MU-alpha-Gal fluorescence, pH 4.5 | 230,000 tested, under 10 active | AID 1467 | P06280 | activity change, negative = inhibition, % at 105 µM
Target sequence (P06280 whole entry, looked up): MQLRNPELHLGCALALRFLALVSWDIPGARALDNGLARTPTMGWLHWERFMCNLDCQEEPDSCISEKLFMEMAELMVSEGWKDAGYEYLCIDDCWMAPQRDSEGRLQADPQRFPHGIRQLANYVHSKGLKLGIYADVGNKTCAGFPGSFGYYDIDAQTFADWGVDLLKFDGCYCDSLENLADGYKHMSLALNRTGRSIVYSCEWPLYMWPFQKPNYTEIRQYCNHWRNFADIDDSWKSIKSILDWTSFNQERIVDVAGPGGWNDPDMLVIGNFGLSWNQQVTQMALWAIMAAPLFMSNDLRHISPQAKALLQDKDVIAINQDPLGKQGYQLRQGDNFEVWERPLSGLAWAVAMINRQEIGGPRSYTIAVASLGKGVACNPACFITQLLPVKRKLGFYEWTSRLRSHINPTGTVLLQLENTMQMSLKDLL
N370S GC: inhibits or activates N370S mutant glucocerebrosidase; P04062; N370S GC spleen homogenate, 4MU-glucoside fluorescence; Potency, µM (highest dose often 59.4 µM), usual class: inhibitors; 0.092% of 330,000 active; AID 2101
aGal spleen mod: alpha-galactosidase A (human) modulation; P06280; human spleen homogenate, 4MU-alpha-Gal fluorescence, 40 min; Potency, µM (titrated, usually from 80 µM), most hits filed as inhibitors; 0.008% of 240,000 active
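Fluorogenic readout (Ex 365/Em 440 nm) of 4-methylumbelliferone released from 1 mM 4-MU-alpha-galactoside by spleen homogenate, 40 min at 37C, pH 5.0. Data normalized to no-enzyme and enzyme controls; Hill-equation AC50 from compound titrations.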
GAA spleen mod: inhibits or activates alpha-glucosidase in human spleen homogenate | 0.006% of 240,000 active | human spleen homogenate, 4-MU-alpha-glucoside fluorescence | Potency, µM (highest dose often 79.9 µM), hits mostly inhibitors
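Compounds were titrated against alpha-glucosidase in spleen homogenate at pH 5.0, with 1 mM 4-methylumbelliferyl substrate for 40 min at 37 C. Reactions were quenched with pH 10 NaOH/glycine and fluorescence measured.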
GAA glycogen: alters human alpha-glucosidase cleavage of glycogen; P10253; recombinant GAA, glycogen substrate, Amplex Red glucose oxidase fluorescence; Potency, µM (series often up to 76.4 µM), most hits filed as inhibitors; 0.38% of 300,000 active; AID 2100;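 note: the screen sought inhibitors and activators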
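qHTS, 1536-well; enzyme 4 nM final; cpd up to 77 uM; substrate bovine liver glycogen 30 ug; 50 mM citrate/phosphate pH 5.0, 0.01% Tween-20; 37 C, 40 min; Amplex Red detection 45 min RT; Hill fit → AC50.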
GAA inh: blocks human lysosomal alpha-glucosidase | P10253 | purified human GAA, 4-MU-alpha-glucoside fluorescence | Potency, µM (top dose mostly 76.9 µM), usual class: inhibitors | 0.005% of 200,000 active
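qHTS format, compound range up to 77 uM. Human lysosomal enzyme at 4 nM, 400 uM 4-MU glucoside substrate, pH 5.0, 20 min room temperature; fluorescence after alkaline stop gives activity normalized to controls.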
A number is an active result; – = inactive; ? = inconclusive; · = not tested or not shown; [ ] = another dose, or the depositor's remark. Most compounds without a hit are left out; they make up all but 0.43% or so of the library. Calls come from the whole dose curve; as a rule, active = well fitted curve in the direction sought with a large enough effect; inconclusive = small, poorly fitted or top-dose-only effect, or another doubt; inactive = no such curve, though single readings can be large; an effect the other way counts as inactive or inconclusive.

SMILES	GLA inh pH 4.5	N370S GC	aGal spleen mod	GAA spleen mod	GAA glycogen	GAA inh
CNC(=O)c1c(NC(=O)c2ccco2)sc2c1CCCC2	·	–	·	·	–	·
COC(=O)c1cc(NCc2ccc3c(c2)OCO3)ccc1N1CCOCC1	–	–	–	–	?	–
COc1cc(C(C(=O)NC(C)(C)C)N(C(=O)CNC(=O)c2cccs2)c2ccccc2)cc(OC)c1OC (centres undefined)	–	13µM	–	–	–	–
O=C(O)C1OC(Oc2c(-c3ccc(O)c(O)c3)oc3cc(O)cc(O)c3c2=O)C(O)C(O)C1O (centres undefined)	–	–	–	–	3.98µM	–[15.4 µM]
Oc1ccc(-c2nc3ncccn3c2Nc2ccc3c(c2)OCO3)cc1	–	–	–	–	25µM	–
COc1cc(OC)cc(C2=Nn3c(nnc3-c3ccccc3O)SC2)c1	·	–	–	–	·	·
O=C(O)/C=C\c1ccc(O)c(O)c1	–	–	–	–	·	·
COc1cc(/C=N/NC(=O)c2nonc2C)ccc1O	–	–	–	–	?	?
C=C1CC2COC(=O)C2(Cc2ccc3ccccc3c2)C1 (centres undefined)	·	–	–	–	·	·
O=C1Cc2cc(S(=O)(=O)N3CCN(c4ccc([N+](=O)[O-])cc4)CC3)ccc2N1	·	·	·	·	8.2µM	·
Cc1nonc1C(=O)N/N=C/c1ccc(O)c(O)c1	–	–	–	–	7.9µM	–
CO[C@@H]1CC[C@@]2(C)[C@@H](CC[C@@]3(C)[C@H]2CC=C2[C@H]4CC(C)(C)[C@H](O)[C@@H](OC(C)=O)[C@]4(CO)[C@H](O)C[C@]23C)[C@@]1(C)CO (tested in a mixture with another compound)	–	–	–	–	·	·
Cc1noc(C)c1S(=O)(=O)N(CC(=O)NC1CCC(C)CC1)c1ccc(C(C)C)cc1 (centres undefined)	·	–	·	·	·	·
CN(C)CC(O)Cn1c2ccc(Br)cc2c2cc(Br)ccc21 (centres undefined)	·	?	–	–	·	·
O=C1NN(c2cccc(Br)c2)C(=O)/C1=C\c1ccc(O)cc1	·	–	·	·	–	·
Fc1ccc(N=Cc2ccc[nH]2)cc1	·	–	·	·	–	·
OC1CCN(C(=S)Nc2ccc(Nc3ccccc3)cc2)CC1	–	–	–	–	4µM	–
CN(C)CCCCl	·	–	–	–	·	·
CCOC(=O)CNc1c(-c2ccc(F)cc2)nc2cnccn12	–	–	–	–	12.5µM	–
Nc1ccc(S(=O)(=O)O)cc1	·	–	–	–	·	·
CCn1c(CNC(=O)c2ccc(OC)cc2)nnc1SCC(=O)Nc1cccc(C)c1C	·	·	·	·	–	·
COc1ccc(OC)c(C2OCCC=CC2C)c1 (centres undefined)	·	–[12.8 µM]	–[17.5 µM]	–[17.4 µM]	·	·
O=C1c2cccc3cccc(c23)C(=O)N1CC1CCN(CC(O)COc2ccc3ccccc3c2)CC1 (centres undefined)	–	–	–	–	25µM	–
CC(=O)c1sc(NS(=O)(=O)c2ccc(C)cc2)nc1C	–	–	–	–	–	–
O=C1Cc2cc(S(=O)(=O)N3CCN(c4cccc(C(F)(F)F)c4)CC3)ccc2N1	·	·	·	·	9.5µM	·
SMILES	GLA inh pH 4.5	N370S GC	aGal spleen mod	GAA spleen mod	GAA glycogen	GAA inh
O=C(NC1CCCC1)C(c1ccncc1)N(Cc1cccs1)C(=O)c1csnn1 (centres undefined)	–	–	–	–	20µM	–
Brc1ccc(C2C3=C(Nc4ncnn42)c2ccccc2OC3c2ccncc2)cc1 (centres undefined)	–	14µM	–	–	–	–
CC(=O)c1cccc(NC(=O)c2ccc3c(c2)CCN3S(=O)(=O)c2ccccc2)c1	·	–	·	·	–	·
COc1ccccc1CNc1n[nH]c(NCc2ccccc2OC)n1	–	–	–	–	24.9µM	–
O=C(CCSc1ccc(Cl)cc1)N1CCN(c2ccc(O)cc2)CC1	–	–	–	–	18µM	·
CO[C@H]1COC(=O)[C@H](C)COC(=O)[C@H](C)NC(=O)C/C=C\[C@H]1C	·	–[12.8 µM]	–[17.5 µM]	–[17.4 µM]	·	·
COc1ccc(NC(=O)NS(=O)(=O)c2ccc(C)cc2)c(OC)c1	–	–	–	–	25µM	–
CC1CC=CC2C1C(=O)N(Cc1ccccc1)C2c1ccc(F)c(Br)c1 (centres undefined)	·	–	–	–	·	·
NCCCCCCC(O)(P(=O)(O)O)P(=O)(O)O	·	–	–	–	·	·
C#CCOCCOCCOCCNc1nc(N2CCN(C(=O)CCCCCCCCCCNC(=O)[C@@H](CCSC)n3cc(CCO)nn3)CC2)nc(N2CCN(C(=O)CCCCCCCCCCNC(=O)[C@H](CCCN=C(N)N)n3cc(C[C@@H](C)CC)nn3)CC2)n1	·	7.9µM	·	·	·	·
COc1ccc(NCN2C(=O)C3C4C=CC(C4)C3C2=O)cc1 (centres undefined)	–	–	–	–	28µM	–
CCCOc1cccc(-c2nn(-c3ccccc3)cc2/C=C(\C#N)C(=O)NCCCn2ccnc2)c1	–	–	–	–	–	–
O=C(NCc1cccnc1)NC1(C(F)(F)F)Oc2ccccc2O1	–	–	?	–	24.9µM	–
CC(=O)OCC1OC(C#CC(C)(C)C)C=CC1OC(C)=O (centres undefined)	·	–[12.8 µM]	–[17.5 µM]	–[17.4 µM]	·	·
CN1CCc2cccc3c2[C@@H]1Cc1ccc(O)c(O)c1-3	–	–	–	–	3.5µM	?
CCOC(=O)c1cc(-c2ccc(N)cc2)sc1N	–	–	–	–	14µM	?
COC(=O)c1[nH]c2ccc(Cl)cc2c1NC(=O)Oc1ccccc1	–	–	–	–	24.9µM	–
COc1ccc(Nc2nc(-c3cccs3)nc3ccccc23)cc1	–	1.1µM	–	–	–	–
COc1ccc(Nc2nc(-c3ccccc3F)nc3ccccc23)cc1OC	·	2.5µM	·	·	–	·
CCN=c1scc(C)n1/N=C/c1ccc(O)c(O)c1O	–	–	–	–	15.8µM	–
CN(C)c1ccc(N2C(=O)CC(Nc3ccc(N4CCOCC4)cc3)C2=O)cc1 (centres undefined)	–	–	–	–	?	–
FC(F)(F)c1ccc2c(c1)NCC1CCCN21 (centres undefined)	–	–	–	–	6.31µM	–
CCOC(=O)C1=C(CN(C)Cc2ccccc2)NC(=O)NC1c1ccc(OC(C)C)cc1 (centres undefined)	·	·	·	·	–	·
